# Glyco luc inh: blocks N-linked glycosylation in D54 reporter cells; D54 ERlucT glycosylation luciferase reporter, 24 h; percent of 100 nM tunicamycin response; reporter increase, % at 12.5 µM; 360,000 tested, 0.23% active;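 active means mean luciferase reporter signal, scaled so untreated is 0 and the glycosylation-blocking control 100, at or above a set limit in every replicate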;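 further: luciferase carries N-glycosylation sites so blocking glycosylation raises the light; 0% = median of neutral control wells and 100% = median of 100 nM tunicamycin wells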
# CDK5 inh: blocks human CDK5/p35 kinase activity; AID 488839; 330,000 tested, 0.01% active; Recombinant CDK5/p35, ADP-Glo luminescence, 60 min; inhibition, % at 10 µM; Q00535+Q15078;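 active means highest replicate inhibition of at least 50% and at least 75% of replicates reaching 50%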;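 further: plate controls were DMSO neutral control for no effect and GW8510 at 10 µM for full effect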
# Mot1-301 SUMO: inhibitors of SUMOylation pathway: yeast Mot1-301 growth rescue. 320,000 tested, 1% active. growth rescue, % at 18.8 µM. S. cerevisiae Mot1-301 growth rescue, ATP luminescence, 38.5C; percent above DMSO median, 100 means doubled;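 active means every valid replicate shows activation above 250% relative to neutral control wells; inactive means the rest, any valid replicate at or below 250%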;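 further: OY570 slx delta 5 strain wells were the positive control but not used for scaling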
# NSD2 inh: NSD2 (human) methyltransferase inhibition; O96028; NSD2 peptide methylation, AlphaScreen, 120 min; inhibition, % at 12.5 µM; 310,000 tested, 0.54% active; in the data active means inhibition above about 50%
# Casp6 inh: blocks human caspase-6 cleavage activity; P55212; purified caspase-6, Z-VEID-R110 cleavage fluorescence; inhibition, % at 12.5 µM; 350,000 tested, 0.53% active; AID 686996;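 active means mean inhibition across replicates at least about 35%, with every replicate also reaching that limit, limit read from the data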;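 further: 0% = median of neutral control wells and 100% = no fluorescence left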
# Target sequence (P55212 24-179 limits assumed): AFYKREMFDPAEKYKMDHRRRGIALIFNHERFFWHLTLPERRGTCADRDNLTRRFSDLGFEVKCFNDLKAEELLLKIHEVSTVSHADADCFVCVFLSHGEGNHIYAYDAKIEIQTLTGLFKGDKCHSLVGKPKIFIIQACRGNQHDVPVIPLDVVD
# Target sequence (P55212 194-293 limits assumed): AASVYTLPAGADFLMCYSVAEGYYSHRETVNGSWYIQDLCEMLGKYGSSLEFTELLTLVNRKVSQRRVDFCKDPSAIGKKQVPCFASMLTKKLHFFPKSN
# ALR inh: inhibitors of human sulfhydryl oxidase ALR; P55789; purified ALR, DTT oxidation, H2O2 HRP-luminol luminescence; inhibition, % (no concentration beside the values); 290,000 tested, 3.8% active;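 active means mean replicate inhibition above about 79%, with every replicate also reaching it, limit read from the data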
# Target sequence (P55789 whole entry, looked up): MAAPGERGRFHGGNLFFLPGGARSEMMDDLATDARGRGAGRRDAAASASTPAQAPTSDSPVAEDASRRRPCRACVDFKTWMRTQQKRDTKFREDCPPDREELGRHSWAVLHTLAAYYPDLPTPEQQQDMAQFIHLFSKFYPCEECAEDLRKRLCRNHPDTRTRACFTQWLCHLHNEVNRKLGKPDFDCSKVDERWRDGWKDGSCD
# Active calls of the source: *; / = no result shown. Sampled rows, rich in hits. Any-hit rate of the full collection: about 3.9%.
SMILES,Glyco luc inh,CDK5 inh,Mot1-301 SUMO,NSD2 inh,Casp6 inh,ALR inh
O=C(C1=C(O)C(=O)N(c2nccs2)C1c1ccccc1)c1cc2ccccc2o1 (centres undefined),0.3,-0.9,-5.6,-0.3,0.8,95.6*
CCN1[C@H](C(=O)NCCCN(C)C)[C@@H](CO)[C@@H]2Cn3c(ccc(-c4cccc(F)c4)c3=O)[C@@H]21,/,/,/,/,1.5,/
CCCCCCCn1c(=N)n(CC(=O)c2ccco2)c2ccccc21,-7.7,-5.5,514.1*,4.7,/,-10.8
Cn1c(SCC(=O)N/N=C/c2cccs2)nc2ccccc21,-1.3,0.9,-2.2,-0.1,/,-7.7
CCCNC(=O)C[C@@H]1CC[C@H]2[C@@H](COc3ccc(NC(=O)NCCC)cc3C(=O)N2C)O1,/,/,/,/,2.2,/
O=C(Cc1ccncc1)NCC[C@H]1CC[C@@H](NC(=O)Nc2ccc(Cl)cc2)[C@H](CO)O1,/,/,/,/,-1.8,/
CCOC(=O)C1=C(O)/C(=C/c2cccc(OC)c2O)N=C1C,3.2,-1.7,-4.8,0.5,3.5,78.2*
Cc1ccc(S(=O)(=O)Nc2ccc3c(c2)CC(=O)N([C@H](C)CO)C[C@H](C)[C@H](CN(C)C(=O)Nc2c(C)noc2C)O3)cc1,/,/,/,/,1.5,/
CCC(=O)N(C)C[C@@H]1Oc2cc(-c3cncnc3)ccc2S(=O)(=O)N([C@@H](C)CO)C[C@H]1C,/,/,/,/,2.8,/
CCOC(=O)[C@@H]1[C@H]2COc3cc(OC)ccc3[C@H]2N2C(=O)N(c3cccc(F)c3)C(=O)[C@]12C,2.1,-1.8,-10.5,/,51.4*,3.5
COc1cccc(-n2c(SC3CCOC3=O)nc3ccccc3c2=O)c1 (centres undefined),0.1,-0.7,39.3,0.4,/,94.6*
C[C@@H]1CCCCO[C@@H](CN(C)Cc2ccc(Cl)c(Cl)c2)[C@H](C)CN([C@H](C)CO)C(=O)c2cc(NC(=O)CCC(F)(F)F)ccc2O1,/,/,/,/,1.4,/
CCC1(C)Cc2c(C#N)c(N)n(-c3ccccc3)c(=S)c2CO1 (centres undefined),4.7,-0.7,-3.9,10.1,35.6*,-4.4
O=C(O)CN1C(=O)/C(=C\c2cc(Br)ccc2OCc2ccc([N+](=O)[O-])cc2)SC1=S,0.6,1.3,239.2,6.2,54.8*,82.7*
Cn1c(-c2ccccc2)c(/C=N/NC(=O)c2ccc(O)cc2)c2ccccc21,53.9*,-1.6,-9.9,1.1,-0.3,-0.4
Oc1ccc(Br)cc1-c1nc2cnccn2c1NC1CCCCC1,-4.7,2.1,-7.2,-0.5,-0.8,92.1*
C/C=C/c1cnc2c(c1)C(=O)N([C@@H](C)CO)C[C@H](C)[C@H](CN(C)C(=O)NCCC)O2,/,/,/,/,3.2,/
CCOCC(=O)N1CCC(Cc2ccccc2)CC1,-0.5,0.3,26.0,2.6,/,-13.4
O=C1CCC/C(=N/NC(=O)c2sc3ccccc3c2Cl)C1,0.6,-0.1,-12.5,7.5,-3.0,97.8*
Clc1nc(CN2CCCCC2)nc2sc3c(c12)CCCC3,-2.7,-0.6,6.1,5.4,-0.4,19.0
Cc1ccc(NC(=O)c2cc([N+](=O)[O-])ccc2N2CCOCC2)cc1S(=O)(=O)N1CCOCC1,-4.5,1.3,7.4,2.2,3.7,3.2
Cc1cccc(N2CCN(C(=O)CCN3C(=O)C4C5C=CC(C5)C4C3=O)CC2C)c1 (centres undefined),1.5,1.9,454.6,-0.6,-4.3,84.1*
COc1ccc(NC(=O)CSc2c3c(nc4ccccc24)CCC3)c(OC)c1,0.3,-0.8,-7.5,-0.7,-1.5,98.1*
COCCn1c(SCC(=O)c2ccccc2)nc2c(c1=O)SC(C)C2 (centres undefined),3.3,0.3,-18.6,-0.3,/,98.8*
O=C(O)CN1C(=O)/C(=C\c2cc(Br)ccc2OCc2ccccc2F)SC1=S,1.3,-0.2,-5.9,8.0,37.7*,17.9
SMILES,Glyco luc inh,CDK5 inh,Mot1-301 SUMO,NSD2 inh,Casp6 inh,ALR inh
O=C(C[C@H]1CC[C@@H]2[C@H](COC[C@H](O)CN2Cc2cc(F)ccc2F)O1)NCc1ccccc1,/,/,/,/,-3.5,/
C=CCc1c(C)nc(-c2ccccc2)nc1N/N=C(\C)c1ccccc1,1.1,-0.1,-20.1,-2.6,-0.8,/
O=C(Cn1cc(C(F)(F)F)ccc1=O)N/N=C/c1ccc(O)cc1,-0.2,0.9,9.6,-2.1,-4.7,98.7*
CO[C@@H](CN(C)S(=O)(=O)c1cn(C)cn1)[C@H](C)CN(C(=O)Nc1ccc(F)cc1)[C@H](C)CO,/,/,/,/,-1.0,/
COc1ccc(Cn2c(-c3ccc(OC)cc3)n[nH]c2=S)cc1,0.6,1.4,-21.3,0.9,2.3,94.7*
CCn1cc(SCC(=O)N2CCc3ccccc32)c2ccccc21,-3.8,-4.5,2.3,/,1.3,98.0*
O=C(O)Cn1cc(/C=C2\SC(=O)N(c3ccccc3)C2=O)c2ccccc21,1.6,0.0,672.4*,-1.6,-4.0,3.3
Nc1ccc2nc(-c3ccc(N)c(Cl)c3)[nH]c2c1,-8.9,-2.0,-3.0,2.7,/,99.0*
C[C@@H]1CN([C@@H](C)CO)S(=O)(=O)c2ccc(C#C[C@@H](C)O)cc2O[C@@H]1CN(C)C(=O)C1CCCCC1,/,/,/,/,-0.6,/
CC=Cc1ccc2n(c1=O)C[C@@H]1[C@@H](CO)[C@H](C(=O)N(C)C)[C@H]2N1CC1CC1 (mixture of isomers),/,/,/,/,1.1,/
CN(C)c1ccc(C=C2C(=O)OC(C)(C(C)(C)C)OC2=O)cc1 (centres undefined),0.9,-1.2,311.3*,/,/,10.1
C/C=C/c1ccc([C@H]2[C@@H](CO)N(C(=O)COC)[C@@H]2CNC(=O)C2CCC2)cc1,/,/,/,/,1.3,/
COc1ccc(-c2n[nH]c(=S)n2CC(C)C)cc1,3.2,1.8,5.0,0.0,/,88.0*
COc1ccc(Oc2ccc(/C=C/C(=O)c3cccc(OC)c3)cc2[N+](=O)[O-])cc1,49.6*,-4.3,0.2,-1.2,-1.7,-1.2
CC(=NC1CCCC1)c1c(C)[nH]n(-c2nc3ccccc3s2)c1=O,-8.5,-1.6,18.3,2.3,/,93.0*
COc1ccc(/C=N/Nc2ccc([N+](=O)[O-])cc2)cc1Cn1cc([N+](=O)[O-])cn1,-2.4,-0.8,68.1,-1.8,/,4.6
CCOc1ccc(C2=Nn3c(nnc3-c3ccccc3OC)SC2)cc1,9.8,0.7,-12.1,7.7,/,/
O=C(CCc1ccc(S(=O)(=O)N2CCOCC2)cc1)N/N=C/c1ccc(O)c(O)c1O,-15.9,0.8,-10.5,4.5,/,99.0*
Cn1c(=O)cc(Nc2ccccc2)[nH]c1=O,1.8,0.4,-1.7,13.3,-2.3,/
C[C@H](CO)N1C[C@H](C)[C@H](CN(C)Cc2ccc(F)cc2)OCc2ccccc2-c2ccccc2C1=O,/,/,/,/,-0.2,/
Cc1cc(=O)[nH]c(SCC(=O)Nc2ccc(S(=O)(=O)N3CCCCC3)cc2)n1,0.7,0.7,186.7,0.1,/,98.2*
Cc1cccc(CSC2=NCCN2C(=O)c2ccc(Br)o2)c1,-2.4,-0.3,-13.7,/,-1.2,95.4*
O=C(Nc1ccc(O)cc1)c1ccc(C(=O)c2ccccc2)o1,-3.9,-0.9,436.9,-1.4,/,96.8*
